# PubChem BioAssay (NCATS)
# Records with an inconclusive call do not appear. Calls of active or inactive are those of the source. Calls follow the shape of the dose curve; as a rule, active = well fitted cell-killing curve with a large enough effect; inconclusive = small, poorly fitted or top-dose-only effect, or effect the other way; inactive = flat fitted curve, though single readings scatter.
# Tested on: CAOV3
# Test: Primary qHTS to identify gynecologic anti-cancer compounds using libraries of approved drugs and bioactive compounds (AID 1345084); also: nearly all actives have a fitted effect of over 55% in size
# Settings: Gynecologic cancer cell panel viability, ATPlite luminescence, 48 h; series mostly up to 57.5 µM; activity change, negative = cytotoxicity: at the top concentration
# Procedure, shortened: (§1)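 Measured: luminescence after ATPlite addition (15 min, RT). Exposure: 48 h, 37 C, 5% CO2.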
# % is scaled to controls: 0 for no effect and ±100 for the full control effect; potency is read from the fitted curve at half-maximal effect.
SMILES,"activity change, negative = cytotoxicity",Potency
Cc1ccc(O)cc1Nc1ccnc(Nc2cccc(C(N)=O)c2)n1,-27.7% (inactive),–
Cn1ncc(Cl)c1-c1cc(C(=O)N[C@H](CN)Cc2cccc(F)c2)sc1Cl,-22.6% (inactive),–
CC(C)NCCCn1c(Sc2cc3c(cc2I)OCO3)nc2c(N)ncnc21,–,1.58 µM (active)
Cc1[nH]c(/C=C2\C(=O)Nc3cc(-c4ccccc4)ccc32)c(C)c1CCC(=O)O,-20.6% (inactive),–
CN(C)C(=O)NC1(c2ccccc2)CCN(CCC[C@]2(c3ccc(Cl)c(Cl)c3)CCCN(C(=O)c3ccccc3)C2)CC1,–,20 µM (active)
COc1ccc(-c2ccccc2)cc1NS(=O)(=O)c1cc(Cl)cc(Cl)c1O,-9.08% [at 25.3 µM] (inactive),–
CC(=O)O[C@@]12CO[C@@H]1C[C@H](O)[C@@]1(C)C(=O)[C@H](O)C3=C(C)[C@@H](OC(=O)[C@H](O)[C@@H](NC(=O)OC(C)(C)C)c4ccccc4)C[C@@](O)([C@@H](OC(=O)c4ccccc4)C12)C3(C)C (some centres undefined),-26.3% [at 25.3 µM] (inactive),–
COC(=O)C1=COC(O[C@@H]2O[C@H](CO[C@@H]3O[C@H](COC(=O)/C=C\c4ccc(O)cc4)[C@@H](O)[C@H](O)[C@H]3O)[C@@H](O)[C@H](O)[C@H]2O)C2C(CO)=CCC12 (some centres undefined),-39.9% [at 25.3 µM] (inactive),–

# Tested on: CASKI
# Test: as above
# Settings: Gynecologic cancer cell panel viability, ATPlite luminescence, 48 h; series mostly up to 57.5 µM; activity change, negative = cytotoxicity: at the top concentration
# Procedure, shortened: as §1
SMILES,Potency,"activity change, negative = cytotoxicity"
CCCC1(CCC)CCC2(CCN(CCCN(CC)CC)C2)CC1,8.91 µM (active),–
O=C(NCCCN1CCC2(CC1)OCc1ccccc12)[C@H]1CCCN1Cc1ccccc1,–,-4.71% (inactive)
CC(C)c1cc(-c2ccc(F)c3ccccc23)nc(N)n1,–,4.57% (inactive)
CC(=O)OC1CC2(C)C(CCC(C)C23Cc2c(O)cc(CO)c(C=O)c2O3)C(C)(C)C1O (centres undefined),–,4.56% [at 25.3 µM] (inactive)
CC(C)Oc1ccc(-c2cnc3c(-c4ccnc5ccccc45)cnn3c2)cc1,–,30.7% (inactive)
CC(=O)N[C@H]1[C@H](O[C@H]2CC[C@@]3(C)C(CC[C@]4(C)C3CC=C3C5CC(C)(C)CC[C@]5(C(=O)O)C(O)C[C@]34C)C2(C)C)O[C@H](CO[C@@H]2O[C@H](C)[C@H](O)[C@H](O)[C@H]2O[C@@H]2OC[C@@H](O)[C@H](O)[C@H]2O)[C@@H](O)[C@@H]1O (some centres undefined),–,25.2% [at 11.6 µM] (inactive)
Cc1cc(C)nc(SCC(=O)Nc2ncc(Cc3cccc4ccccc34)s2)n1,–,-0.68% (inactive)
COc1cccc(CN(C(=O)CC(C)(C)C)[C@H]2C[C@H](C(=O)N3CCNCC3)N(Cc3ccc4c(c3)OCO4)C2)c1,–,5.2% (inactive)
Fc1ccc(N2CCN(CCC3OCCc4ccccc43)CC2)cc1 (centres undefined),–,-0.0401% (inactive)
O=C(NCc1ccccc1)c1ccc2c(=O)n(-c3cccc(C(F)(F)F)c3)c(=S)[nH]c2c1,–,0.67% (inactive)
CN[C@@H]1[C@H](O[C@H]2[C@H](O[C@@H]3[C@@H](O)[C@H](O)[C@@H](N=C(N)N)[C@H](O)[C@H]3N=C(N)N)O[C@@H](C)[C@]2(O)CO)O[C@@H](CO)[C@H](O)[C@H]1O,–,8.2% (inactive)
CC1CCC(=O)CC(SCC(O)C(=O)O)CCC(=O)O1 (centres undefined),–,-1.77% (inactive)
C=C1CC[C@H]2C(=C)CC[C@H]3C(=C)C(=O)O[C@@H]3[C@@H]12,–,0.439% (inactive)
C=C1C(=O)O[C@@H]2C=C(COC(C)=O)CC/C=C(\CO)CC[C@@H]12,–,1.79% [at 38.5 µM] (inactive)
CC(=O)OC1C(=O)C2C3OCC4=C3[C@@](C)(CC[C@@H]4O)CC[C@]2(C)[C@H]1C(C)C (some centres undefined),–,-0.74% [at 38.5 µM] (inactive)
O=c1[nH]c2cccc(N3CCN(Cc4ccc(-c5ccccc5)cc4)CC3)c2o1,–,5.53% (inactive)

SMILES,Potency,"activity change, negative = cytotoxicity"
Cc1nc(Nc2ccc(F)cc2)nc(N2CCc3ccccc3C2C)c1C (centres undefined),–,7.65% (inactive)
C[C@@H](O[C@H]1OCCN(Cc2nn(P(=O)(O)O)c(=O)[nH]2)[C@H]1c1ccc(F)cc1)c1cc(C(F)(F)F)cc(C(F)(F)F)c1,–,15% [at 25.3 µM] (inactive)
COC(=O)C[C@H]1[C@]2(C)C3=C(C)[C@H](c4ccoc4)C[C@H]3O[C@@H]2[C@H](O)C2[C@](C)(C(=O)OC)C=CC(=O)[C@@]21C (some centres undefined),–,-15.2% [at 25.3 µM] (inactive)
CC(=O)c1ccc2c(c1)[C@H](NC(=O)c1ccc(F)c(Cl)c1)[C@H](O)C(C)(C)O2,–,30.8% (inactive)
CC1OC(OC2C(O)COC(O[C@@H]3[C@@H](O)[C@@H](O)[C@H](OC4C(OC(=O)[C@]56CCC(C)(C)CC5C5=CCC7[C@@]8(C)C[C@H](O)[C@H](OC9OC(CO)C(O)C(O)C9O)[C@@](C)(CO)C8[C@H](O)C[C@@]7(C)[C@]5(C)CC6)OCC(O)C4O)O[C@H]3C)C2O)C(O)C(O)C1O (some centres undefined),–,20% [at 6.55 µM] (inactive)
Cc1c(C(=O)NCc2cccnc2)nn(-c2ccc(Cl)cc2Cl)c1-c1ccc(Cl)cc1,–,-2.14% (inactive)
C=C1CCC[C@]2(C)CC/C(=C(/CO)C(=O)OC)C[C@@H]12,–,10.7% (inactive)
CC/C(C)=C/C(=O)OC1C(OC2(C)CCC3C(C4C(C)CCC42)C3(C)C)OC(C)C(O)C1O (centres undefined),–,-1.72% [at 25.3 µM] (inactive)
CC(C)[C@@H](c1ccc(C(F)(F)F)cc1CN(Cc1cc(C(F)(F)F)cc(C(F)(F)F)c1)c1nnn(C)n1)N1CCC(C(=O)O)CC1,–,17.6% (inactive)
O=C(O)c1ccc(S(=O)(=O)N(Cc2ccc(OC(F)(F)F)cc2)c2ncc(C(F)(F)F)cc2Cl)cc1,–,17.2% (inactive)
COc1ccc(OC)c(-c2ccc(NC(=O)c3ccncc3F)cc2)c1,–,12.1% (inactive)
C[C@H]1CC[C@@]2(OC1)O[C@H]1CC3C4CC[C@H]5C[C@@H](O)CC[C@]5(C)C4=CC(=O)[C@]3(C)[C@H]1[C@@H]2C (some centres undefined),–,4.49% [at 25.3 µM] (inactive)
O=C1c2ccc(Nc3ccc(F)cc3F)cc2CCc2ccc(OCC(O)CO)cc21 (centres undefined),–,2.72% (inactive)
CC1(C)OC[C@H](NC(=O)Nc2ccc(Br)cc2Br)[C@H](c2ccccc2)O1,–,0.389% (inactive)
COc1ccc(C(=O)Nc2c(Cl)cncc2Cl)cc1OC1CCCC1,–,6.08% (inactive)
